Test results from PubChem BioAssay (Tox21).
Inconclusive results are not listed. A call without a number means that no potency is given here. Calls of active or inactive are those of the source. Unless noted, the call rests on the fitted dose curve.

Assay: qHTS assay for small molecule disruptors of the mitochondrial membrane potential - cell viability (AID 720634);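 further: human HepG2 liver cancer cells; nearly all actives have a fitted effect of over 20% in size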
Details: HepG2 viability, ATP luminescence (CellTiter-Glo), 1 h; series mostly up to 83.2 µM
Summary of the method: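 Same-well counter-screen: following the MMP dye addition, CellTiter-Glo was added to 1 hr compound-treated HepG2 cells and luminescence read after 30 min at room temperature.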

Row | Compound | Potency
1 | Nc1ccc(C(=O)OCCCOC(=O)c2ccc(N)cc2)cc1 | inactive
2 | NC(=O)N(O)[C@@H]1COc2cc(OCc3ccccc3)ccc21 | inactive
3 | CC(=O)OCC(=O)[C@@]12OC(C)(C)O[C@@H]1C[C@H]1[C@@H]3C[C@H](F)C4=CC(=O)C=C[C@]4(C)[C@@]3(F)[C@@H](O)C[C@@]12C | inactive
4 | CCCCCCOC(=O)CCCCCCCC(=O)OCCCCCC | inactive
5 | O=C(CCCN1CCN(c2ccc(F)cc2)CC1)NC1c2ccccc2CSc2ccccc21 (stereo not given) | inactive
6 | CCc1cccc(N(C)C(N)=Nc2cccc3ccccc23)c1 | inactive
7 | O=C(CCC1CCN(Cc2ccccc2)CC1)c1ccc2c(c1)NCCCC2 | inactive
8 | CN(C)C(=O)Nc1ccc(Oc2ccc(Cl)cc2)cc1 | inactive
9 | Cc1nccn1-c1ccc(Sc2cccc(C3(C(N)=O)CCOCC3)c2)cc1 | inactive
10 | CC1=C(/C=C/C(C)=C\C=C\C(C)=C\C(=O)O)C(C)(C)CCC1 | inactive
11 | Cc1c(C(=O)NN2CCCCC2)nn(-c2ccc(Cl)cc2Cl)c1-c1ccc(Cl)cc1 | inactive
12 | Brc1cc(-c2ccc(Br)c(Br)c2Br)cc(Br)c1Br | inactive
13 | COC(OC)(C(=O)c1ccccc1)c1ccccc1 | inactive
14 | CC1=NN(c2ccc(C(=O)O)cc2)C(=O)C1 | inactive
15 | CC[C@H](NC(=O)c1cc(F)ccc1NS(=O)(=O)c1cccc2cccnc12)c1ccccc1 | inactive
16 | COc1cc2c(N3CCN(C(=O)Nc4ccc(OC(C)C)cc4)CC3)ncnc2cc1OCCCN1CCCCC1 | inactive
17 | CC(Cl)C(Cl)Cl (stereo not given) | inactive
18 | Nc1ccc(Cl)cc1[N+](=O)[O-] | inactive
19 | NC(=O)Cn1c(=O)cc(CCN2CCN(c3nccc4sccc34)CC2)c2ccc(F)cc21 | inactive
20 | CC(C)(O)c1ccccc1CC[C@@H](SCC1(CC(=O)O)CC1)c1cccc(/C=C/c2ccc3ccc(Cl)cc3n2)c1 | inactive
21 | CC(C)CCCCCOC(=O)CCCCC(=O)OCCCCCC(C)C | inactive
22 | CC(=O)[C@H]1CC[C@H]2[C@@H]3C=CC4=CC(=O)CC[C@@]4(C)[C@@H]3CC[C@]12C | inactive
23 | COCCOC | inactive

Assay: qHTS assay for small molecule disruptors of the mitochondrial membrane potential (AID 720635; active means well fitted inhibition curve with a large enough effect in the signal ratio in the repeat runs; the % refers to the signal ratio; further: potency means the concentration at half of the fitted maximal effect)
Details: HepG2 mitochondrial membrane potential, Mito-MPS dye ratio; series mostly up to 83.2 µM
Summary of the method: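 Mitochondrial membrane potential tracked with Mito-MPS dye, red aggregates (ex 540/em 590 nm) against green monomers (ex 490/em 535 nm). Compound treatment 1 hr at 37C, dye 30 min in HepG2.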

Row | Compound | Potency
24 | Nc1ccc(C(=O)OCCCOC(=O)c2ccc(N)cc2)cc1 | 27.3 µM (active)
25 | N#C/C(=C1/SC[C@@H](c2ccc(Cl)cc2Cl)S1)n1ccnc1 | 26.6 µM (active)
26 | c1cc[c]([Bi]([c]2ccccc2)[c]2ccccc2)cc1 | 24.3 µM (active)
27 | CC(=O)OCC(=O)[C@@]12OC(C)(C)O[C@@H]1C[C@H]1[C@@H]3C[C@H](F)C4=CC(=O)C=C[C@]4(C)[C@@]3(F)[C@@H](O)C[C@@]12C | inactive
28 | CCCCCCOC(=O)CCCCCCCC(=O)OCCCCCC | inactive
29 | O=C(Nc1ccccc1)Nc1ccccc1 | 1.73 µM (active)
30 | CCc1cccc(N(C)C(N)=Nc2cccc3ccccc23)c1 | inactive
31 | CN(C)C(=O)Nc1ccc(Oc2ccc(Cl)cc2)cc1 | 6.11 µM (active)
32 | CC(C)C(OC(=O)c1ccccc1)C(C)(C)COC(=O)c1ccccc1 (stereo not given) | 27.3 µM (active)
33 | Cc1nccn1-c1ccc(Sc2cccc(C3(C(N)=O)CCOCC3)c2)cc1 | inactive
34 | Cc1c(C(=O)NN2CCCCC2)nn(-c2ccc(Cl)cc2Cl)c1-c1ccc(Cl)cc1 | 23.7 µM (active)
35 | CC(=O)Oc1ccc2c(c1)CC[C@@H]1[C@@H]2CC[C@]2(C)[C@@H](O)CC[C@@H]12 | 8.41 µM (active)
36 | Cc1ccc(S(=O)(=O)NC2CCCCC2)cc1 | 21.5 µM (active)
37 | CC1C2CC(CC2C2CCCC(O)C2)C1(C)C (stereo not given) | 27.3 µM (active)
38 | CC1=NN(c2ccc(C(=O)O)cc2)C(=O)C1 | inactive
39 | CC[C@H](NC(=O)c1cc(F)ccc1NS(=O)(=O)c1cccc2cccnc12)c1ccccc1 | 2.05 µM (active)
40 | COc1cc2c(N3CCN(C(=O)Nc4ccc(OC(C)C)cc4)CC3)ncnc2cc1OCCCN1CCCCC1 | 26.6 µM (active)
41 | CC(Cl)C(Cl)Cl (stereo not given) | inactive
42 | Nc1ccc(Cl)cc1[N+](=O)[O-] | 53.9 µM (active)
43 | CCCC1C(CC)=CC(CC)=CN1c1ccccc1 (stereo not given) | 54.5 µM (active)
44 | CC(C)CCCCCOC(=O)CCCCC(=O)OCCCCCC(C)C | inactive
45 | COCCOC | inactive
